SARS PLpro yeast = inhibitors of SARS-CoV papain-like protease in yeast. 330,000 tested, 0.19% active. AID 485353. Potency, µM (doses to about 32.9 µM), inactives show top-dose activity, positive = growth rescue, actives largely listed as activators. S. cerevisiae expressing SARS-CoV PLpro, growth rescue; calls by dose curve; also: potency is read from the fitted curve at half-maximal effect; 0% is about no effect; nearly all actives have a fitted effect of over 55% in size
MARV entry inh = Marburg virus entry inhibition. 300,000 tested, 1.8% active. Potency, µM (highest dose often 37.8 µM), for inactives: at the highest dose activity change, negative = inhibition, actives largely listed as inhibitors. Marburg virus pseudotyped entry inhibition, cell reporter. AID 540276; calls by dose curve; tested in HEK293 cells; also: potency is read from the fitted curve at half-maximal effect; % is scaled to controls: 0 for no effect and ±100 for the full control effect
HCV inhibitor = inhibitors of hepatitis C virus infection. Huh7.5.1 HCVcc-Cre infection, luciferase reporter, 44 h. Potency, µM (top dose mostly 41.8 µM), without a hit: at the top dose activity change, negative = inhibition, hits mostly inhibitors. 340,000 tested, 3.4% active. AID 651820; active = well fitted inhibition curve with a large enough effect; inconclusive = small, poorly fitted or top-dose-only effect, or another doubt; inactive = no such curve, though single readings can be large or run the other way; also: potency is read from the fitted curve at half-maximal effect; % is scaled to controls: 0 for no effect and ±100 for the full control effect
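1,000 cells/well; 4 h culture; + compound; + HCVcc-Cre (~0.5 moi); 44 h; luciferase substrate, RT 15 min; read 15 sec.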
Lassa entry inh = blocks Lassa virus binding to or entry into cells | Lassa virus pseudotype entry inhibition, cell reporter | Potency, µM (doses to about 37.9 µM), inactives show top-dose activity change, negative = inhibition, most hits filed as inhibitors | 300,000 tested, 1.2% active | AID 540256; calls by dose curve; tested in HEK293 cells; also: potency is read from the fitted curve at half-maximal effect; % is scaled to controls: 0 for no effect and ±100 for the full control effect; nearly all actives have a fitted effect of over 50% in size
HCMV inh = blocks human cytomegalovirus replication; HFF cells, HCMV-luciferase reporter, 72 h; active compounds read low; activity change, negative = inhibition, % at 57.5 µM; 410,000 tested, 4.5% active; in the data active = activity change below about -60%; inconclusive = no clear call, values can overlap the other calls; inactive = above about -39%; also: % is scaled to controls: 0 for no effect and ±100 for the full control effect
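Screen run at 2 compound doses on HFFs infected with reporter HCMV, MOI 1 PFU/cell. Luciferase activity from cell lysates at 72 h post infection gave inhibition relative to buffer-only and Salinomycin wells.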
FMDV inh = blocks foot and mouth disease virus; AID 1159524; FMDV antiviral cell-based qHTS; 410,000 tested, 1.2% active; Potency, µM (series often up to 57.9 µM), inactives show at the top dose activity change, negative = inhibition, hits mostly inhibitors; calls by dose curve; tested in HEK293T cells; also: read-out not given here; potency is read from the fitted curve at half-maximal effect; % is scaled to controls: 0 for no effect and ±100 for the full control effect; nearly all actives have a fitted effect of over 45% in size
Active calls of the source: *; ? = inconclusive; . = not tested or not shown; [ ] = remark or other dose. Most compounds without a hit are left out; they make up all but 8% or so of the library.

SMILES	SARS PLpro yeast	MARV entry inh	HCV inhibitor	Lassa entry inh	HCMV inh	FMDV inh
COc1cccc(C2CC3(CC(C)(C)NC(=S)N3)Oc3cc(O)ccc32)c1 (centres undefined)	18.0%	-21.3%	?	?	-36.7	-26.1%
O=C(NCCC1=CCCCC1)c1ccc(F)cc1	-1.5%	?	1.0%	10µM*	-29.1	?
COc1ccc(-c2cn3cccnc3n2)cc1NC(=O)c1ccc(Br)o1	-15.9%	-0.1%	11.2µM*	-23.7%	-21.0	-5.2%
CCOc1ccc(OCCC(=O)Nc2cccc(S(=O)(=O)N3CCCC3)c2)cc1	-2.0%	?	11.2µM*	?	-32.1	0.0%
O=C(Nc1cccc(-c2ccc(N3CCCCC3)nn2)c1)C(F)(F)F	-1.9%	.	-12.9%	.	-4.3	-62.4%
CN(C)Cc1csc(NC(=O)Nc2cccc(C(F)(F)F)c2)n1	.	.	.	.	-25.8	-21.7%
CCOc1ccc(NC(=O)/C=C\C(=O)N(c2ccc(C(C)C)cc2)C(C(=O)NCc2ccco2)c2ccc(F)cc2)cc1 (centres undefined)	.	.	.	-24.9%[46.1 µM]	-61.2*	-15.5%
O=c1cccc2c1c1cc[nH]c3ccc(=O)n2c31	2.6%	.	?	.	-70.0*	-21.7%
CN1C(=O)Cc2cc(S(=O)(=O)NCc3ccccc3Cl)ccc21	.	.	.	16.5%[46.1 µM]	?	71.2%
Nc1c2c(nc3ccccc13)N(C1CCCCC1)CC2	1.8%	10µM*	0.316µM*	-23.6%	-19.8	-5.3%
COc1ccccc1Cn1c(=O)c2ccccc2n2c(SCc3csc(C)n3)nnc12	1.1%	-17.6%	-13.6%	12.5%	-8.0	.
O=C(c1ccccc1)c1cccc2ccccc12	.	2.8%[46.1 µM]	-9.1%	-14.7%[46.1 µM]	-5.5	-11.8%
COc1ccc2c(c1)CC(C(=O)NCCc1ccc(S(N)(=O)=O)cc1)CO2 (centres undefined)	.	.	.	-2.4%[46.1 µM]	-3.2	-4.6%
CN(C)CCCNC(=O)CCC1CCCCC1	2.0%	5.8%	7.7%	14.0%	-107.4*	-10.6%
CCOC(=O)c1ccc(NC(=O)c2ccccc2)cc1	-7.4%	?	?	11.4%	-20.9	.
O=C(CSc1oc(-c2ccco2)nc1S(=O)(=O)c1ccc(Cl)cc1)NCC1CCCO1 (centres undefined)	6.3%	-3.4%	?	2.4%	-65.8*	.
COc1cc(/C=C/C(=O)c2ccc3c(c2)OCO3)cc(Cl)c1O	-5.8%	?	-19.2%	-12.4%[46.1 µM]	-62.3*	29.9%
CCc1ccc(C(=O)c2cn(CC(=O)Nc3cccc(C)c3C)c3nc(C)ccc3c2=O)cc1	.	.	.	15.1%[46.1 µM]	10.8	-1.3%
CS(=O)(=O)c1nc(S(=O)(=O)c2ccc(Cl)cc2)c(N2CCCCCC2)s1	-4.3%	13.3%[46.1 µM]	-2.0%	-14.9%[46.1 µM]	?	33.0%
Cc1cc(C)c2nc(NNC(=O)c3ccc(S(=O)(=O)N4CC(C)CC(C)C4)cc3)sc2c1 (centres undefined)	?	14.6µM*	7.08µM*	?	-98.0*	-19.1%
CCC(=O)Nc1nnc(SCC(=O)c2ccc3c(c2)Cc2ccccc2-3)s1	-14.7%	?	13.3%	6.51µM*	-18.6	.
COc1ccc(C(=O)O)cc1Nc1nc2ccc(C)cc2n2cnnc12	.	22.7%[46.1 µM]	.	.	-2.2	23.4%
CCCCn1c(N)c(N(CC)C(=O)c2cccc(OC)c2)c(=O)[nH]c1=O	-3.3%	3.5%[46.1 µM]	4.9%	24.4%[46.1 µM]	-71.7*	-8.0%
O=C(CSc1nc2ccccc2c(=O)n1Cc1ccco1)N1CCCCCC1	-2.2%	-14.9%	11.2µM*	?	?	?
CCOc1ccc(NC(=O)NC(C)c2c(-n3cccc3)sc3c2CCN(CC)C3)cc1 (centres undefined)	.	.	.	11.9%[46.1 µM]	-79.3*	10.4%
SMILES	SARS PLpro yeast	MARV entry inh	HCV inhibitor	Lassa entry inh	HCMV inh	FMDV inh
COc1cc(-c2nc(C(=O)NCC3CCCO3)cc3c2[nH]c2ccccc23)cc(OC)c1OC (centres undefined)	15.9%	.	3.55µM*	.	18.1	?
CCOC(=O)c1c(C)oc2ncnc(Nc3ccc(F)cc3Cl)c12	.	.	.	0.1%[46.1 µM]	8.4	5.7%
Cc1cc(C)c(NC(=O)c2sc3nc(C)[nH]c(=O)c3c2C)c(C)c1	-1.0%	.	.	.	96.2	.
O=c1oc2ccccc2cc1-c1cn2cc(Cc3ccc(Cl)cc3)sc2n1	.	-22.8%[46.1 µM]	.	?	-7.9	58.0%
O=C(O)c1cccc(COc2ccc3c(c2)CCC3)c1	-5.5%	?	18.4%	0.366µM*	0.0	2.82µM*
CN(CC1COCCO1)C(=O)c1cnn(-c2nccc(-c3ccccc3C(F)(F)F)n2)c1C1CC1 (centres undefined)	.	.	.	.	.	20.9%
O=C(NCCC1=CCCCC1)c1ccc([N+](=O)[O-])cc1	-19.1%	?	6.9%	?	-17.0	3.5%
COc1cc(/C=N/N(CCO)C2=NS(=O)(=O)c3ccccc32)cc(OC)c1OC	3.8%	?	?	-16.9%[46.1 µM]	10.7	-25.5%
COc1ccc(C(c2c(NC(=O)c3ccccc3)sc(C)c2C)N2CCN(CCO)CC2)cc1 (centres undefined)	9.9%	?	-8.3%	?	-9.8	-18.5%
CN1C[C@H](C(=O)N[C@@]2(C)O[C@@]3(O)C4CCCN4C(=O)C(Cc4ccccc4)N3C2=O)C[C@H]2c3cccc4[nH]cc(c34)C[C@H]21 (some centres undefined)	.	.	.	.	.	8.6%
COc1cc(C)c(Br)cc1S(=O)(=O)NCc1ccncc1	-0.1%	?	?	?	-76.5*	23.2%
O=C(COC(=O)c1cccc(S(=O)(=O)N2CCc3ccccc3C2)c1)NCc1ccco1	-2.5%	-16.0%	10.7%	-0.6%	-26.9	6.6%
Cc1ccccc1NC(=O)CN1CCC(C(=O)c2ccc3c(c2)OCCO3)CC1	-3.5%	6.0%[46.1 µM]	2.9%	-23.6%	-12.1	-13.1%
CCc1c(C#N)c(SCCC(=O)Nc2ccc(C)cc2)nc2c1C(=O)CC(C)(C)C2	-1.6%	1.0%	8.91µM*	-4.2%	-29.5	-9.3%
O=C(O)Cn1cc(C(=O)C(F)(F)F)c2ccccc21	2.7%	?	3.2%	-1.6%[46.1 µM]	-16.6	10.7%
O=C(NCC1OCCc2ccccc21)c1ccc(NC(=O)c2ccccc2Cl)cc1 (centres undefined)	13.5%	7.94µM*	?	?	?	14.1µM*
CC(C)c1nc(N2CCOCC2)c(C#N)c2c1CCCC2	-36.3%	?	7.08µM*	-29.5%	?	?
CCNc1nc(NCc2ccccc2)nc(SCC(=O)Nc2ccccc2)n1	18.4%	?	25.1µM*	?	38.6	?
CCCN(CCC)C(=O)CC(c1ccccc1)c1ccc(C)cc1O (centres undefined)	-27.9%	?	.	28.5%[14.3 µM]	-69.7*	-20.2%
COc1ccc(NC(=S)N(CCN2CCOCC2)C2CCN(C(C)=O)CC2)cc1Cl	-1.0%	1.1%[46.1 µM]	6.5%	28.8%[46.1 µM]	?	8.6%
COc1ccc(C)cc1NC(=O)Cn1c(=O)nc(-c2ccccc2F)c2cc(Cl)ccc21	.	.	.	1.8%[46.1 µM]	30.8	4.2%

Compound activity from PubChem BioAssay.
